Data published in PubChem BioAssay (Tox21).
Values joined by “and” are separate entries in the source; they are usually repeats but may differ in a detail not shown here. Equal values may be shown once. Results filed as inconclusive are left out. Entries that show only a call come without a potency. Where a structure was tested more than once in an assay, its records may differ in their call. Active and inactive are the calls of the source. Unless noted, the call rests on the fitted dose curve; in most records, active means well fitted curve in the direction sought with a large enough effect in the repeat runs; inconclusive means weak or mixed curves; inactive means no such curve, though single readings can be large; an effect the other way counts as inactive or inconclusive.

Columns and labels:
[1] = qHTS assay to identify small molecule antagonists of the estrogen related receptor (ERR) signaling pathway from Tox21 library - cell viability counter screen (AID 1224834); further: nearly all actives have a fitted effect of over 30% in size; further: potency means the concentration at half of the fitted maximal effect
How it was run: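 Cytotoxicity of test substances is gauged in the same ERR cells used for the antagonist screen, after 17.5 h of compound treatment at 37 C, by CellTiter-Fluor fluorescence measured after 30 min.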

[2] = target: Luciferin 4-monooxygenase (Photinus pyralis) (UniProt P08659); test: qHTS assay to identify small molecule inhibitors of firefly luciferase (AID 1224835); further: nearly all actives have a fitted effect of over 25% in size; further: potency means the concentration at half of the fitted maximal effect
How it was run: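 Inhibition of purified Photinus luciferase is measured by luminescence. Substrate levels (D-luciferin, ATP) sit at their KM values. Each compound is tested in a concentration series.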

[3] = qHTS assay to identify small molecule antagonists of the constitutive androstane receptor (CAR) signaling pathway - cell viability counter screen (AID 1224837); further: nearly all actives have a fitted effect of over 45% in size
How it was run: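 Multiplexed cytotoxicity read-out for the CAR antagonist screen: double-stable HepG2-CYP2B6-hCAR cells co-treated with 50 nM CITCO (final) and compound over 15 concentrations, incubated 23 hr, then assessed by CellTiter-Fluor fluorescence.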

[4] = target: Nuclear receptor subfamily 1 group I member 3 (Homo sapiens) (UniProt Q14994); test: qHTS assay to identify small molecule antagonists of the constitutive androstane receptor (CAR) signaling pathway (AID 1224838); further: nearly all actives have a fitted effect of over 40% in size
How it was run: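 Compounds were titrated across 15 concentrations onto HepG2 cells double-stably expressing hCAR and a CYP2B6-2.2kb reporter, together with 50 nM CITCO (final). After 24 h at 37 C, luciferase activity was measured by luminescence.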

[5] = target: Nuclear receptor subfamily 1 group I member 3 (Homo sapiens) (UniProt Q14994); test: qHTS assay to identify small molecule agonists of the constitutive androstane receptor (CAR) signaling pathway (AID 1224839); further: nearly all actives have a fitted effect of over 15% in size; further: potency means the concentration at half of the fitted maximal effect;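 on activation: HepG2 cells stably carrying human CAR and a CYP2B6 luciferase reporter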
How it was run: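 Double-stable HepG2 cells (hCAR, CYP2B6-2.2kb) seeded 4 h before compound addition. Exposure 24 h with 0.75 uM PK11195 final. Luciferase detected by ONE-Glo.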

[6] = qHTS assay to identify small molecule antagonists of the estrogen related receptor signaling pathway with the pleiotropic PPARgamma coactivator (PGC) from Tox21 10K library - cell viability counter screen (AID 1224840; active means well fitted cell-killing curve with a large enough effect in the repeat runs, not every such curve was filed as active; further: nearly all actives have a fitted effect of over 40% in size)
How it was run: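 Step one, plate 2,000 PGC/ERR cells per well; step two, incubate 6 h at 37 C/5% CO2; step three, pin-transfer compounds; step four, incubate 17.5 h; step five, add CellTiter-Fluor and read fluorescence after 30 min.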

[7] = qHTS assay to identify small molecule agonists of the hypoxia (HIF-1) signaling pathway - cell viability counter screen (AID 1224844; calls by dose curve; further: nearly all actives have a fitted effect of over 50% in size)
How it was run: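 Tox21 10K compounds were added to HRE-bla ME-180 cells (0.5% dialyzed FBS) and incubated 17 hrs at 37C; ATP-based CellTiter-Glo luminescence then reported cell viability in the same wells.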

[8] = qHTS assay to identify small molecule agonists of H2AX (AID 1224845; active means well fitted activation curve with a large enough effect in the signal ratio in the repeat runs, not every such curve was filed as active; the % refers to the signal ratio; further: potency means the concentration at half of the fitted maximal effect)
How it was run: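 Phospho-H2AX Ser139 measured by HTRF (ex 320 nm; em 665 and 620 nm) after 24 hr antibody incubation. Compounds, 15 concentrations, 0.76% DMSO, were applied to CHO-K1 cells for 3hr at 37C before lysis.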

[9] = qHTS assay to identify small molecule agonists of the hypoxia (HIF-1) signaling pathway (AID 1224846; active means well fitted activation curve with a large enough effect in the signal ratio in the repeat runs, not every such curve was filed as active; the % refers to the signal ratio)
How it was run: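 Steps: seed ME-180 HRE-bla cells (2,000/well, 0.5% dialyzed FBS); incubate 5 hrs at 37C; pin-transfer compounds or DMSO; incubate 17 hrs; add LiveBLAzer B/G substrate CCF4-AM; measure reporter activation by FRET.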

[10] = qHTS assay to identify small molecule agonists of H2AX - cell viability counter screen (AID 1224847; calls by dose curve; further: nearly all actives have a fitted effect of over 30% in size; further: potency means the concentration at half of the fitted maximal effect)
How it was run: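 Quantitative HTS viability measurement: CHO-K1 wild-type cells in serum (10% FBS) medium, short 3 hr drug exposure at 37C with 0.76% DMSO, CellTiter-Glo luminescent detection.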

[11] = qHTS RealTime-Glo MT Cell Viability Assay in HepG2 cells - 24 hour (AID 1224867); further: nearly all actives have a fitted effect of over 50% in size
How it was run: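 Luminescence read-out: viable HepG2 cells reduce a prosubstrate to a NanoLuc substrate, giving a signal proportional to live cell number. Reads taken at 0, 8, 16, 24, 32 and 40 h of compound exposure at 37 C.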

[12] = qHTS RealTime-Glo MT Cell Viability Assay in HEK293 cells - 32 hour (AID 1224868); further: top concentration of the series differs between compounds; nearly all actives have a fitted effect of over 50% in size
How it was run: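 Nonlytic real-time viability readout: viable cells convert prosubstrate to NanoLuc substrate, giving luminescence proportional to live cell number. HEK293, 600 cells/well, compound added after 5 h, continuous culture at 37 C.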

[13] = A CellTox Green Cytotoxicity Assay to monitor cytotoxicity in HEK293 cells - 0 hour (AID 1224869); further: nearly all actives have a fitted effect of over 50% in size
How it was run: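 Cytotoxicity was tracked continuously in HEK293 cells by a DNA-binding dye excluded from viable cells. Compounds were transferred in DMSO 5 h after seeding; fluorescence was recorded at intervals up to 40 h.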

[14] = qHTS assay to identify small molecule agonists of the constitutive androstane receptor (CAR) signaling pathway - cell viability counter screen (AID 1224836); further: nearly all actives have a fitted effect of over 45% in size
How it was run: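 Using CellTiter-Fluor, viability of HepG2 cells harbouring hCAR and CYP2B6-2.2kb was measured following 23 h incubation with a 15-concentration compound series plus PK11195 (0.75 uM final).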

[15] = qHTS assay to identify small molecule antagonists of the estrogen related receptor signaling pathway with the pleiotropic PPARgamma coactivator (PGC) from Tox21 10K library (AID 1224841; call rule not given here)
How it was run: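 Antagonism in this quantitative HTS is taken from loss of luciferase signal in PGC/ERR cells. Cells (2,000/well) are treated with compounds in DMSO after a 6 h settling period and read by One-Glo luminescence after 18 h.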

[16] = qHTS assay to identify small molecule agonists of the estrogen related receptor signaling pathway with the pleiotropic PPARgamma coactivator (PGC) from Tox21 10K library (AID 1224842); further: nearly all actives have a fitted effect of over 15% in size
How it was run: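 Luminescence from One-Glo (30 min, room temperature) measured after PGC/ERR cells had 18 h at 37 C with pinned compound (23 nL in DMSO). Cells had been seeded at 2,000 per well and pre-incubated 6 h.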

[17] = target: Thyrotropin receptor (Homo sapiens) (UniProt P16473); test: qHTS assay to identify small molecule agonists of the thyroid stimulating hormone receptor (TSHR) signaling pathway (AID 1224843; calls by dose curve; further: nearly all actives have a fitted effect of over 45% in size; further: potency means the concentration at half of the fitted maximal effect)
How it was run: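 HEK293 cells stably bearing the thyrotropin receptor were plated at 800 cells/well and challenged with compound (30 min, RT). Accumulated cAMP was quantified via cAMP-d2 competing for cryptate-tagged antibody.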

[18] = qHTS assay to identify small molecule antagonists of the estrogen related receptor (ERR) signaling pathway from Tox21 library (AID 1224848); further: nearly all actives have a fitted effect of over 50% in size
How it was run: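 Reading was by luminescence 30 min after ONE-Glo addition. Before that, ERR cells at 2,000 per well had rested 6 h at 37 C/5% CO2 and then received pin-tooled compounds in DMSO for 18 h at 37 C.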

[19] = qHTS assay to identify small molecule agonists of the estrogen related receptor (ERR) signaling pathway from Tox21 library (AID 1224849; calls by dose curve; further: nearly all actives have a fitted effect of over 15% in size); conditions: ERR reporter cell line, ONE-Glo luciferase, 18 h; at 92.4 µM (top of the series)
How it was run: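 Agonist signal is luciferase luminescence from an ERR reporter cell line treated 18 h at 37 C with DMSO-dissolved compounds, read 30 min after ONE-Glo addition at room temperature.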

Sequence of Luciferin 4-monooxygenase (Photinus pyralis) (P08659 whole entry, looked up): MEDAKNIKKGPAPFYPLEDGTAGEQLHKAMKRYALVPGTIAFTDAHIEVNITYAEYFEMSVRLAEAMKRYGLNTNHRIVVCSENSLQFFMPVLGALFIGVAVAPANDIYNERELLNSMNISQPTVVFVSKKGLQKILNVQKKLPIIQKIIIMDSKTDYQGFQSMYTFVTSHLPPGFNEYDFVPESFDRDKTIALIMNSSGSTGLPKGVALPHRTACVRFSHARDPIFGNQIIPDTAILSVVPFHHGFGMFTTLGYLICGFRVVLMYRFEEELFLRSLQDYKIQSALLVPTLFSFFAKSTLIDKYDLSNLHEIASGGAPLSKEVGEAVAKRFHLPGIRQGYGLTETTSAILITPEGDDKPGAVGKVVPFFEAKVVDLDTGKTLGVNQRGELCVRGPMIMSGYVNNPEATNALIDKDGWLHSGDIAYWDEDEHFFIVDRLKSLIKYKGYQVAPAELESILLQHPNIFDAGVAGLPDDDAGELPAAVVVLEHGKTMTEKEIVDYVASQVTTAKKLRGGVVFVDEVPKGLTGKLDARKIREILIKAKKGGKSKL
Sequence of Nuclear receptor subfamily 1 group I member 3 (Homo sapiens) (Q14994 whole entry, looked up): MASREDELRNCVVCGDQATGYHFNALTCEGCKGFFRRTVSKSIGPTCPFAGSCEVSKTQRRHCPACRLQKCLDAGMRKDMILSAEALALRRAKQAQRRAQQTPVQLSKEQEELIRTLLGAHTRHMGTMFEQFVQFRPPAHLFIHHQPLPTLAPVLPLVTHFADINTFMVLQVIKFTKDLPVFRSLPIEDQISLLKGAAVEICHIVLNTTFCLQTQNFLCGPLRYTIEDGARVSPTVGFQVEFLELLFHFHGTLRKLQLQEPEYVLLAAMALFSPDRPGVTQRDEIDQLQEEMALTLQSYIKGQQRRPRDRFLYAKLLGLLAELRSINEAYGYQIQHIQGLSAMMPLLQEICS
Sequence of Thyrotropin receptor (Homo sapiens) (P16473 whole entry, looked up): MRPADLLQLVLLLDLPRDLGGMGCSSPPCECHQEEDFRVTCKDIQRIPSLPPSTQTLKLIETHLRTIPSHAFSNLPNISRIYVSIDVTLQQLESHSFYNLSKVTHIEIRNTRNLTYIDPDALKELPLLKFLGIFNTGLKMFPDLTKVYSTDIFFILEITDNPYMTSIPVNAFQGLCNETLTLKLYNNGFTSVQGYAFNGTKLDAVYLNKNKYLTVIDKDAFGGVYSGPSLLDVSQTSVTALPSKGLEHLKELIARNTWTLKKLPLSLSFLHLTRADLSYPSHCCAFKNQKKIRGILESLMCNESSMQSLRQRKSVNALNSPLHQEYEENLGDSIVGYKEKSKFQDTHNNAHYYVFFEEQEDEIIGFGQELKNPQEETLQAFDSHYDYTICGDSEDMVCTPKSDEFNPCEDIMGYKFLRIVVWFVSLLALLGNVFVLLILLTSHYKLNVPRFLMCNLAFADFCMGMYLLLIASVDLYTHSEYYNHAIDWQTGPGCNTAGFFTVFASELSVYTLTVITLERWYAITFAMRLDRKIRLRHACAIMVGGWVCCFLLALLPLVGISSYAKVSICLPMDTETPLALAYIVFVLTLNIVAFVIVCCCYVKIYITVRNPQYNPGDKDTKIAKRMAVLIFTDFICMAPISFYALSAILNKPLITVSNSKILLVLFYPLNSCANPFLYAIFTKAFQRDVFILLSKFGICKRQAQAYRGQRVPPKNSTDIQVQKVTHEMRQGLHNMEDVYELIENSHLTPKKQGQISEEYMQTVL

Structure (SMILES)	Potency [1]	Potency [2]	Potency [3]	Potency [4]	Potency [5]	Potency [6]	Potency [7]	Potency [8]	outcome [9]	Potency [10]	outcome [11]	Potency [12]	Potency [13]	Potency [14]	Potency [15]	Potency [16]	Potency [17]	Potency [18]	activity change, positive = activation [19]
CNC(=O)O/N=C/C(C)(C)S(C)(=O)=O	inactive	inactive	inactive	inactive	inactive	inactive	inactive	inactive	inactive	inactive	inactive	inactive	inactive	–	–	–	–	–	–
OCCCCO	inactive	–	inactive	inactive	inactive	inactive	inactive	inactive	inactive	inactive	inactive	inactive	inactive	inactive	inactive	inactive	inactive	inactive	2.81% (inactive) and 0.133% (inactive)
CCOP(=S)(OCC)Oc1cc(C)nc(C(C)C)n1	inactive	inactive	inactive	inactive	inactive	inactive	inactive	inactive	inactive	inactive	inactive	inactive	inactive	–	–	–	inactive	–	–
CNc1cnn(-c2cccc(C(F)(F)F)c2)c(=O)c1Cl	inactive	34.3 µM (active) and 39.9 µM (active)	inactive	inactive	16.6 µM (active) and 24.3 µM (active)	inactive	inactive	inactive	inactive	inactive	inactive	inactive	inactive	–	–	–	–	–	–
Nc1ccc(N)cc1	30.8 µM (active) and 30.6 µM (active) and inactive	40.1 µM (active) and 35.6 µM (active)	–	inactive	21.8 µM (active) and 21.7 µM (active) and inactive	inactive	inactive	inactive	inactive	inactive	inactive	inactive	inactive	–	–	–	inactive	–	–
ClCCOCCCl	inactive	inactive	inactive	–	–	inactive	inactive	inactive	inactive	inactive	inactive	inactive	inactive	–	–	–	inactive	–	–
Cc1ccccc1N	inactive	inactive	inactive	inactive	inactive	inactive	inactive	inactive	inactive	inactive	inactive	inactive	inactive	–	–	–	1.08 µM (active) and inactive	–	–
CN(C)C(=O)C(c1ccccc1)c1ccccc1	inactive	inactive	inactive	inactive	26.9 µM (active) and 12.2 µM (active)	inactive	inactive	inactive	inactive	inactive	inactive	inactive	inactive	–	–	–	–	–	–
C[C@]12CC[C@H](O)CC1=CC[C@@H]1[C@@H]2CC[C@]2(C)C(=O)CC[C@@H]12	inactive	inactive	inactive	inactive	inactive	inactive	inactive	inactive	–	89.8 µM (active) and inactive	inactive	inactive	inactive	–	–	–	inactive	–	–
CCCOC(=O)c1ccccc1C(=O)OCCC	inactive	inactive	inactive	–	–	inactive	inactive	inactive	inactive	inactive	inactive	inactive	inactive	–	–	–	–	–	–
N#Cc1cccc(C#N)c1	inactive	inactive	inactive	inactive	inactive	inactive	inactive	inactive	inactive	inactive	inactive	inactive	inactive	–	–	–	inactive	–	–
C=CC(=O)OCC(CC)CCCC (stereo not drawn)	inactive	–	inactive	inactive	inactive	inactive	inactive	inactive	inactive	inactive	inactive	inactive	inactive	–	inactive	inactive	inactive	inactive	0.98% (inactive) and -12% (inactive)
O=C(O)CCCc1ccc(N(CCCl)CCCl)cc1	inactive	inactive	inactive	–	–	inactive	inactive	56.9 µM (active)	inactive	inactive	inactive	–	inactive	–	–	–	inactive	–	–
CC(=O)/C=C/c1ccccc1	inactive	inactive	inactive	inactive	inactive	inactive	inactive	inactive	inactive	inactive	inactive	inactive	inactive	–	–	–	inactive	–	–
CC12CC1(C)C(=O)N(c1cc(Cl)cc(Cl)c1)C2=O (stereo not drawn)	inactive	inactive	inactive	inactive	inactive	inactive	inactive	inactive	inactive	inactive	inactive	inactive	inactive	–	–	–	–	–	–
